Each structure is given as a SMILES string. Several values for one entry are separate records, joined by “and”; a condition that tells them apart may be missing. Equal values may be shown once. About 83,000 compounds went through this panel and 20% of them were active in at least one assay; those are over-represented in the sample as a whole.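 Cells were grown in 96-well plates and exposed to the test compound at a single concentration for 48 hours; results are reported as percent growth, with values below 10 considered active.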 Values without a mark were called inactive. Activity calls are given as the source filed them.

This test deals with HL-60(TB) leukemia. The test can be described thus: NCI-60 one-dose screen, 48 h (100 = growth as untreated, 0 = no growth, -100 = all killed). To be noted: 10 µM unless noted.
Consider `C[C@]12CC[C@@H]3c4ccc(O)cc4C[C@@H](O)[C@H]3[C@@H]1CC[C@@H]2O`, for which the growth was 101%.

As to `CN1CCN(c2nc(NCCCCNc3ccnc4cc(Cl)ccc34)c3ccccc3n2)CC1`, the growth is 28.6%.

For `COC(=O)c1cc(-c2cccs2)c(C#N)c(N)c1C#N`, the growth was 108%.

For the molecule `COc1cc(C2NC(=O)C(C#N)=C(Nc3cccc(C)c3)S2)ccc1O` (stereo not given), the growth was 84%.

Take `COP(=O)(OC)C(C)(C)CC(=O)CC(C#N)(C#N)C(C#N)C#N`: the growth was 103%.

For `COc1ccccc1NC(=O)OCC#CCOC(=O)Nc1ccccc1OC`, the growth was 85.4% and 64.8%.

For the molecule `COc1cc(C)c(Cl)cc1C1=NN(c2ccc(S(N)(=O)=O)cc2)C(/C=C/c2ccccc2)C1` (stereo not given), the growth is 63.6%.

As to `Cc1noc(C)c1C(=O)OCc1coc2ccccc2c1=O`, the growth is 12.4%.

On to `CC(=O)Nc1nc(C)c(C(=O)NNC=O)s1`, for which the growth is 104%.

Turning to `COC(=O)[C@H](Cc1ccccc1)NC(=O)[C@@H](OC)[C@@H]1Cc2cc3cc(OC4CC(OC5CC(O)C(O)C(C)O5)C(O)C(C)O4)c(C)c(O)c3c(O)c2C(=O)[C@H]1OC1CC(OC2CC(OC3CC(C)(O)C(O)C(C)O3)C(O)C(C)O2)C(O)C(C)O1` (stereo not given in full), the growth was -9.07% (active).

For `COc1cc2nc(-c3ccc(C(F)(F)F)cc3)cc(OCCN3CCC(O)CC3)c2cc1OC`, the growth was 68.6%.

Regarding `CC(C)(C)OC[C@@H]1N=C(c2ccc(Br)cc2)Nc2nc3ccccn3c2C1=O`, the growth is 33.1%.

For the molecule `CCc1nc2cc(/C=C/C(=O)NO)ccc2c(=O)n1CCc1ccc(F)cc1`, the growth is -7.3% (active).

On to `COc1ccc(-c2nnc(COc3ccc(NC(=O)Nc4ccc(Cl)c(C(F)(F)F)c4)cc3F)o2)cc1`, for which the growth was -18.5% (active).

Consider `CCN1CCN(C(=O)[C@]23CCC(C)(C)C[C@@H]2C2=CC[C@@H]4[C@@]5(C)CCC(=O)C(C)(C)[C@@H]5CC[C@@]4(C)[C@]2(C)CC3)CC1`, for which the growth was -35.8% (active).

On to `COc1cc(C2CC(c3ccccc3)=NN2C=O)ccc1Oc1ccnc2cc(Cl)ccc12` (stereo not given), for which the growth was 33.5%.

Take `CCCC(=O)Oc1ccc(/C(=C(\C)c2ccc(OC)cc2)c2ccc(OCCN3CCCCC3)cc2)cc1`: the growth was 89.6%.

`Cc1ccc(S(=O)(=O)Oc2ccc([N+](=O)[O-])cc2[N+](=O)[O-])cc1`: the growth was 47.9%.

Turning to `COc1cc(-c2csc(NC(=O)c3cc(-n4cnc(C)c4)cc(C(F)(F)F)c3)n2)cc(OC)c1OC`, the growth was 61%.

For `CCOC(=O)c1cn2ncnc(Oc3ccc(NC(=O)NCCN4CCOCC4)c(Cl)c3)c2c1C`, the growth is 101%.

`Cc1nc2c(=O)[nH]c(=S)[nH]c2[nH]c1=O`: the growth is 75.3% and 96.3%.

Regarding `COc1ccc(-c2ccc3c(c2)sc2nc(-c4ccc(F)cc4)cn23)cc1`, the growth was 92%.

Turning to `O=C1c2c(c3c4ccc(Br)cc4oc3c3[nH]c4ccccc4c23)C(=O)N1O`, the growth was 25%.

`CC(=O)N1c2ccccc2NC2=C(C(=O)N(C)C2(C)C)C1C` (stereo not given): the growth was 7.5% (active).

On to `COc1ccc(/C=C2\C(=O)N=C3N2NC(c2cc(Br)ccc2O)C=C(C)N3c2ccccc2)cc1` (stereo not given), for which the growth is 99%.

The record behind these values is PubChem BioAssay (NCI).
